Molecules are shown by their SMILES. Records with an inconclusive call do not appear. Active and inactive are the calls of the source. Calls come from the whole dose curve; as a rule, active = well fitted inhibition curve with a large enough effect; inconclusive = small, poorly fitted or top-dose-only effect; inactive = flat fitted curve, though single readings scatter. Where a SMILES comes first, the peptide text is derived from it. Bridges are numbered along the chain shown (N, C = ends). [ ]: non-standard residue; d: D form. hArg = N=C(N)NCCCC[C@H](N)C(=O)O; Mpa = O=C(O)CCS

In the experiment the test system is TAB165. The experiment can be described thus: qHTS profiling for inhibitors of Plasmodium falciparum proliferation (AID 504749).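 Note: 0% = DMSO vehicle and full inhibition = artemisinin control; nearly all actives have a fitted effect of over 60% in size.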 As to conditions: P. falciparum in erythrocytes, SYBR Green DNA, 72 h; series mostly up to 28.7 µM; activity, negative = inhibition: at the top concentration. In a few lines:
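Each compound contacts P. falciparum-infected red blood cells for 72 h at 37 C; lysis buffer (Tris, EDTA, saponin, Triton X, SYBR Green I) is added and fluorescence measured next morning; values normalized to controls.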
Turning to `NC(=O)[C@@H]1CSSCCC(=O)N[C@@H](CCCCN=C(N)N)C(=O)NCC(=O)N[C@@H](CC(=O)O)C(=O)N[C@@H](Cc2c[nH]c3ccccc23)C(=O)N2CCC[C@H]2C(=O)N1` ([Mpa][hArg]GDWPC-NH2; disulfide 1-7), the “activity, negative = inhibition” value was -4.42% (inactive). For the compound `Cc1ccc(C(C)C)c(O)c1`, the “activity, negative = inhibition” value is 6.2% (inactive). As for `Cc1ccc(S(=O)(=O)NC(=O)NC2CCCCCCC2)cc1`, the “activity, negative = inhibition” value was 14.6% (inactive).

In the case of `CCCNC(C)(C)COC(=O)c1ccccc1`, the “activity, negative = inhibition” value is -4.54% (inactive). Regarding `C[C@@H]1CCC[C@H](C)N1`, the “activity, negative = inhibition” value was 15.8% [at 12.8 µM] (inactive). As to `CCOC(=O)[C@H](CCc1ccccc1)N[C@@H](C)C(=O)N1CCC[C@H]1C(=O)O`, the “activity, negative = inhibition” value was 11.9% (inactive). In the case of `c1ccc2[nH]ccc2c1` it was 6.72% (inactive); in that of `NS(=O)(=O)c1ccc(C(=O)O)cc1`, 1.51% (inactive); in that of `O=C(Cn1ccnc1[N+](=O)[O-])NCc1ccccc1`, 13.4% (inactive). Regarding `O=c1[nH]cnc2nc[nH]c12`, the “activity, negative = inhibition” value is 3.46% (inactive).

Turning to `O[C@@H]1CO[C@H]2[C@@H]1OC[C@@H]2O`, the “activity, negative = inhibition” value is 3.81% (inactive). As to `CC(=O)NS(=O)(=O)c1ccc(N)cc1`, the “activity, negative = inhibition” value is 8.67% (inactive). In the case of `C=CCNC(N)=S` it was 6.4% (inactive); in that of `NC(N)=NCCN1CCCCCCC1`, -0.978% [at 12.8 µM] (inactive). `O=C1c2cccc(O)c2C(=O)c2c(O)cccc21`: the “activity, negative = inhibition” value is 3.22% (inactive).

On to `NNC(=O)CP(=O)(c1ccccc1)c1ccccc1`, for which the “activity, negative = inhibition” value is -0.212% (inactive). For `Nc1ccncc1N`, the “activity, negative = inhibition” value was 5.19% (inactive). Take `Cc1ccc(S(=O)(=O)NC(=O)NC2CCCCC2)cc1`: the “activity, negative = inhibition” value was -8.86% (inactive).

As for `CN/C(=C\[N+](=O)[O-])NCCSCc1csc(CN(C)C)n1`, the “activity, negative = inhibition” value was 9.57% [at 12.8 µM] (inactive). Regarding `CCN1CC(CCN2CCOCC2)C(c2ccccc2)(c2ccccc2)C1=O` (stereo unspecified), the “activity, negative = inhibition” value is -27.6% (inactive). For `CCOC(=O)c1cccnc1`, the “activity, negative = inhibition” value is 16.4% (inactive).

The record behind these values is PubChem BioAssay (NCATS).
